Assay [1] can be described thus: growth inhibition of DIPG glioma cells, dose response, cell-based, SU-DIPG-XVII, MIPE5.0, CellTiter-Glo, qHTS (AID 1347060; cut-off not given, nearly all actives have AC50 up to about 26 µM;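 note: cells exposed to compound for 48 hours before viability readout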). The settings on record: SU-DIPG-XVII viability, CellTiter-Glo ATP luminescence. Background: In ATP-based viability assays light output follows the ATP content of the culture.
Assay [2] in a line: growth inhibition of DIPG glioma cells, dose response, cell-based, SU-DIPG-XIII, MIPE4.0, CellTiter-Glo, qHTS (AID 1347061; cut-off not given, nearly all actives have AC50 up to about 37 µM;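 note: cells exposed to compound for 48 hours before readout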). Conditions: SU-DIPG-XIII viability, CellTiter-Glo ATP luminescence.
Assay [3] in a line: growth inhibition of DIPG glioma cells, dose response, cell-based, JHH-DIPG-1, MIPE4.0, CellTiter-Glo, qHTS (AID 1347062; cut-off not given, nearly all actives have AC50 up to about 27 µM;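 note: cells exposed to compound for two days before readout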). Conditions: JHH-DIPG-1 viability, CellTiter-Glo ATP luminescence.
The nature of assay [4]: growth inhibition of DIPG glioma cells, dose response, cell-based, SU-DIPG-IV, MIPE4.0, CellTiter-Glo, qHTS (AID 1347063; cut-off not given, nearly all actives have AC50 up to about 30 µM;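 note: compound exposure lasted 48 hours before the viability readout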). Conditions: SU-DIPG-IV viability, CellTiter-Glo ATP luminescence.
The nature of assay [5]: growth inhibition of DIPG glioma cells, dose response, cell-based, SU-DIPG-XIII, MIPE5.0, CellTiter-Glo, qHTS (AID 1347064; cut-off not given, nearly all actives have AC50 up to about 23 µM;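 note: cells exposed to compound for 48 hours before the viability read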). The settings on record: SU-DIPG-XIII viability, CellTiter-Glo ATP luminescence.
Assay [6] can be described thus: viability loss in pontine glioma line – cell-based, SU-DIPG-XXV, MIPE5.0, CellTiter-Glo, qHTS, dose response (AID 1347065; cut-off not given, nearly all actives have AC50 up to about 26 µM;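 note: cells exposed to compound for 48 hours before ATP readout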). Conditions: CellTiter-Glo ATP luminescence.
Assay [7] in a line: SU-DIPG-VI glioma cell viability, MIPE4.0 library, CellTiter-Glo luminescence, qHTS (AID 1347066; cut-off not given, nearly all actives have AC50 up to about 30 µM;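 note: cells exposed to compound for 48 hours before readout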). The settings on record: CellTiter-Glo ATP luminescence.
The nature of assay [8]: JHH-DIPG-1 glioma cell viability, MIPE5.0 library, CellTiter-Glo luminescence, qHTS (AID 1347067; cut-off not given, nearly all actives have AC50 up to about 26 µM;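 note: cells exposed to compound for 48 hours before readout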). The settings on record: JHH-DIPG-1 glioma viability, CellTiter-Glo ATP luminescence.
Assay [9] is described as follows: SU-DIPG-XXV glioma cell viability, MIPE5.0 library, qHTS (AID 1347068; cut-off not given, nearly all actives have IC50 up to about 30 µM;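 note: cells exposed to compound for 48 hours before viability readout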). Background: qHTS replaces the single test concentration by a dilution series.
Assay [10] is described as follows: modifiers of HSF1 nuclear foci, imaging, Selleck Cancer Library (AID 1347162; in the data active = plate-normalised HSF1 focus index below about 0.46). Conditions: human cells, at 10 µM; SSMD: measured here: HSF1 foci SSMD mean; cell count: measured here: cell number; plate-normalised HSF1 focus index: stronger effect = lower value.
Assay [11] is described as follows: ovarian cancer cell viability with rucaparib, profiling panel, oncology-focused library, rucaparib conditional (AID 1508598). Conditions: patient-derived ovarian cancer cells, CellTiter-Glo viability, 144 h, stronger effect = lower value.
A short description of assay [12]: sensitizers of A549 cells to miR-34 induction, primary screen, imaging, A549 dox-inducible miR-34, nuclei and caspase counts (AID 1347080;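 active = compounds whose cell count with miR-34 switched on is under 0.7 times the count with it off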). Conditions: A549 miR-34 inducible, Hoechst nuclei count, 48 h.
The nature of assay [13]: survival rescue of mitochondrial mutant cells in low glucose, primary screen, MELAS cybrids, Rieske KO mouse fibroblasts, CellTiter-Glo (AID 1508586;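 active = mean z-score across replicates of 1.96 or higher in either the MELAS or the Rieske mutant cell line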;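 note: z relative to plate mean and SD of compound and empty wells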).
Where [14] appears, read: stronger effect = lower value, cell number ratio, induced over uninduced.
[15] abbreviates: measured here: relative caspase fold change +Dox/-Dox.
[16] abbreviates: measured here: total cells with miR-34 induction, stronger effect = lower value.
[17] abbreviates: measured here: total cells without miR-34 induction.
Setting [18] is: MELAS cybrid survival, CellTiter-Glo 48 h, stronger effect = higher value.
Where [19] appears, read: Rieske KO mouse fibroblast survival, CellTiter-Glo 72 h.

Usually AC50 stands for the concentration at which the activity in the assay is half-maximal. Broadly, the IC50 is the concentration that inhibits the measured activity by half. For orientation: viability means a read-out of living cells in per cent, often relative to untreated cells.

Each structure is given as a SMILES string. Results filed as inconclusive are left out. Calls of active or inactive are those of the source.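 Rule for the calls, unless noted: active = normalized viability below 100% at a tested concentration; inactive = the rest.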

As for `Clc1ccc(C(c2ccc(Cl)cc2)n2cc[n+](CC(OCc3ccc(Cl)cc3Cl)c3ccc(Cl)cc3Cl)c2)cc1` (stereo not drawn), the AC50 in assay [1] is 2.95 µM (active); in assay [2] it was 23.5 µM (active); in [3] it was 16.6 µM (active); in assay [4], 9.35 µM (active); in assay [5] it was 2.63 µM (active); in assay [6], 2.35 µM (active). Besides, the half-maximal activity concentration (AC50) in assay [7] was 13.2 µM (active); in assay [8], 2.63 µM (active). Besides, the half-inhibitory concentration (IC50) in assay [9] was 3.72 µM (active).
With `CCC[C@H](NC(=O)/C(C#N)=C/c1cccc(Br)n1)c1ccccc1`, the half-maximal activity concentration (AC50) in assay [1] was 3.32 µM (active); in [2] it was 26.4 µM (active); in assay [3], 3.32 µM (active); in assay [4], 2.35 µM (active); in assay [5] it was 3.32 µM (active); in assay [6] it was 2.63 µM (active). The AC50 was 9.35 µM (active) in [7] and 4.68 µM (active) in assay [8]. Besides, the IC50 in assay [9] is 16.6 µM (active). The molecule further returned an SSMD in assay [10] of -18.6. Besides, the cell count in assay [10] worked out at 6540. Moreover, the plate-normalised HSF1 focus index in [10] is 0.0433 (active). Besides, the viability in [11] (at 0.000305 µM, OCI-C5x cells, with rucaparib 10 µM, 100% = cells with rucaparib alone) was 119% (inactive); in assay [11] (at 0.000305 µM, OCI-C5x cells, without rucaparib), 122% (inactive); in [11] (at 0.000305 µM, OCI-P5x cells, with rucaparib 20 µM, 100% = cells with rucaparib alone) it was 94.8% (active); in [11] (at 0.000305 µM, OCI-P5x cells, without rucaparib), 113% (inactive); in assay [11] (at 0.00122 µM, OCI-C5x cells, with rucaparib 10 µM, 100% = cells with rucaparib alone) it was 114% (inactive); in assay [11] (at 0.00122 µM, OCI-C5x cells, without rucaparib) it was 137% (inactive). Also, the viability is 95.1% (active) in assay [11] (at 0.00122 µM, OCI-P5x cells, with rucaparib 20 µM, 100% = cells with rucaparib alone); 111% (inactive) in assay [11] (at 0.00122 µM, OCI-P5x cells, without rucaparib); 121% (inactive) in assay [11] (at 0.00488 µM, OCI-C5x cells, with rucaparib 10 µM, 100% = cells with rucaparib alone); 137% (inactive) in [11] (at 0.00488 µM, OCI-C5x cells, without rucaparib); 98.7% (active) in [11] (at 0.00488 µM, OCI-P5x cells, with rucaparib 20 µM, 100% = cells with rucaparib alone); 114% (inactive) in assay [11] (at 0.00488 µM, OCI-P5x cells, without rucaparib). Further, the viability was 111% (inactive) in assay [11] (at 0.0195 µM, OCI-C5x cells, with rucaparib 10 µM, 100% = cells with rucaparib alone); 135% (inactive) in assay [11] (at 0.0195 µM, OCI-C5x cells, without rucaparib); 104% (inactive) in [11] (at 0.0195 µM, OCI-P5x cells, with rucaparib 20 µM, 100% = cells with rucaparib alone); 110% (inactive) in [11] (at 0.0195 µM, OCI-P5x cells, without rucaparib); 108% (inactive) in assay [11] (at 0.0781 µM, OCI-C5x cells, with rucaparib 10 µM, 100% = cells with rucaparib alone); 128% (inactive) in assay [11] (at 0.0781 µM, OCI-C5x cells, without rucaparib). In addition, the viability in [11] (at 0.0781 µM, OCI-P5x cells, with rucaparib 20 µM, 100% = cells with rucaparib alone) was 104% (inactive); in assay [11] (at 0.0781 µM, OCI-P5x cells, without rucaparib), 128% (inactive); in assay [11] (at 0.313 µM, OCI-C5x cells, with rucaparib 10 µM, 100% = cells with rucaparib alone), 126% (inactive); in assay [11] (at 0.313 µM, OCI-C5x cells, without rucaparib), 134% (inactive); in [11] (at 0.313 µM, OCI-P5x cells, with rucaparib 20 µM, 100% = cells with rucaparib alone), 102% (inactive); in assay [11] (at 0.313 µM, OCI-P5x cells, without rucaparib) it was 123% (inactive). Further, the viability was 106% (inactive) in [11] (at 1.25 µM, OCI-C5x cells, with rucaparib 10 µM, 100% = cells with rucaparib alone); 141% (inactive) in assay [11] (at 1.25 µM, OCI-C5x cells, without rucaparib); 46.8% (active) in [11] (at 1.25 µM, OCI-P5x cells, with rucaparib 20 µM, 100% = cells with rucaparib alone); 111% (inactive) in assay [11] (at 1.25 µM, OCI-P5x cells, without rucaparib); 8.18% (active) in [11] (at 5 µM, OCI-C5x cells, with rucaparib 10 µM, 100% = cells with rucaparib alone); 102% (inactive) in [11] (at 5 µM, OCI-C5x cells, without rucaparib). The viability in assay [11] (at 5 µM, OCI-P5x cells, with rucaparib 20 µM, 100% = cells with rucaparib alone) is 2.03% (active); in assay [11] (at 5 µM, OCI-P5x cells, without rucaparib), 8.95% (active).
Turning to `CC1(C)CC(=O)c2c(C(F)(F)F)nn(-c3ccc(C(N)=O)c(NC4CCC(O)CC4)c3)c2C1` (stereo not drawn), the AC50 in assay [1] was 0.118 µM (active); in [2], 0.469 µM (active); in assay [3], 0.166 µM (active); in assay [4], 0.132 µM (active); in [5], 0.148 µM (active); in assay [6], 0.105 µM (active). For the same molecule, the concentration at half-maximal activity (AC50) was 0.148 µM (active) in [7] and 0.118 µM (active) in assay [8]. The half-inhibitory concentration (IC50) in assay [9] was 0.186 µM (active). Further, the figures for the fold change in [12] (setting [14]) and in assay [12] (setting [15]) were 0.978 (inactive) and 0.783, respectively. In addition, the cell count in [12] (setting [16]) came to 3040; in assay [12] (setting [17]), 3110. The figures for the z-score in assay [13] (setting [18]) and in assay [13] (setting [19]) were 2.87 (active) and -1.99, respectively.
Turning to `C=CC(=O)Nc1cccc(Oc2nc(Nc3ccc(N4CCN(C)CC4)cc3)ncc2Cl)c1`, the AC50 in assay [1] is 0.468 µM (active); in [2], 13.2 µM (active); in [3] it was 1.66 µM (active); in assay [4], 2.09 µM (active); in [5], 1.32 µM (active); in assay [6], 0.372 µM (active). Further, the AC50 in [7] was 18.7 µM (active); in [8], 1.18 µM (active). Also, the IC50 in assay [9] was 0.525 µM (active). The fold change was 0.981 (inactive) in assay [12] (setting [14]) and 0.779 in assay [12] (setting [15]). For the same molecule, the results for the cell count in assay [12] (setting [16]) and in assay [12] (setting [17]) were 1580 and 1610, respectively. In addition, the z-score in [13] (setting [18]) was 1.07 (inactive); in [13] (setting [19]), 0.326.
On to `NC(=NCCCCCCN=C(N)N=C(N)Nc1ccc(Cl)cc1)N=C(N)Nc1ccc(Cl)cc1`, for which the concentration at half-maximal activity (AC50) is 9.34 µM (active) in [1]; 4.18 µM (active) in assay [2]; 14.8 µM (active) in assay [3]; 18.7 µM (active) in assay [4]; 8.33 µM (active) in assay [5]; 9.34 µM (active) in assay [6]. Besides, the half-maximal activity concentration (AC50) is 13.2 µM (active) in assay [7] and 11.8 µM (active) in assay [8]. For the same molecule, the IC50 in assay [9] is 14.8 µM (active). Moreover, the fold change is 0.848 (inactive) in assay [12] (setting [14]) and 0.439 in [12] (setting [15]). Also, the cell count in [12] (setting [16]) stood at 1370; in assay [12] (setting [17]), 1620. The z-score is -0.252 (inactive) in [13] (setting [18]) and 0.00983 in assay [13] (setting [19]).

Values taken from PubChem BioAssay.
